# From the supplement of paper PMC7366291
# Where a name gives a salt, the structure may show the parent alone. ± gives the standard deviation or the standard deviation of the averaged measurements.
# How the values were obtained:
# Settings in all cases: 25 µM; exposure: 24-48 hpf
# [1] = tested on: Danio rerio Tg(wt1b:EGFP) embryo, pronephros; experiment: glomerular separation, fold change vs DMSO control; higher = glomeruli further apart (abnormal)
# How it was run: (§1)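 Dechorionated Tg(wt1b:EGFP) zebrafish embryos were treated with 25 μM compound in 0.5% DMSO, in HEPES-buffered E3 with 0.003% PTU, from 24 to 48 hpf at 28.5°C. On maximum projections of dorsal pronephros images, 16 hand-placed reference points in Fiji gave distances and angles, and values more than 2 SD from the feature mean were left out. Results are fold changes over the mean of same-day DMSO-treated embryos.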
# [2] = tested on: Danio rerio Tg(wt1b:EGFP) embryo, pronephros; experiment: glomerular width (mean of left and right), fold change vs DMSO control; higher = wider glomerulus
# How it was run: as §1
# [3] = tested on: Danio rerio Tg(wt1b:EGFP) embryo, pronephros; experiment: fraction of imaged embryos annotated as normal kidney; higher = less nephrotoxic; extreme values may be limits of the assay
# How it was run: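 The value given is the share of embryos in each treatment scored as having a normal kidney. To obtain it, dechorionated Tg(wt1b:EGFP) zebrafish embryos were treated from 24 to 48 hpf at 28.5°C with 25 μM compound in 0.5% DMSO, in 5 mM HEPES-buffered E3 with 0.003% PTU. Pronephroi were imaged by widefield fluorescence (470 nm, 10 z-slices), and every embryo was annotated by hand from maximum projections.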
# [4] = tested on: Danio rerio Tg(wt1b:EGFP) embryo, pronephros; experiment: pronephric angle neck segment to proximal convoluted tubule (mean of left and right), fold change vs DMSO control; higher = larger pronephric angle
# How it was run: as §1
Structure (SMILES),glomerular separation [1],glomerular width [2],fraction of imaged embryos annotated as normal kidney [3],pronephric angle neck segment [4]
O=c1[nH]c2ccccc2n1CCCN1CCC(n2c(=O)[nH]c3cc(Cl)ccc32)CC1 [Domperidone],0.857 ± 0.34,1.03 ± 0.08,0.818,0.963 ± 0.041
C=C1CC[C@@]2(O)[C@H]3Cc4ccc(O)c5c4[C@@]2(CCN3CC2CC2)[C@H]1O5 [Nalmefene hydrochloride],0.938 ± 0.31,1.016 ± 0.01,0.75,1.007 ± 0.0021
CC(Cc1ccccc1)NCCC(c1ccccc1)c1ccccc1 (stereo not given) [Prenylamine lactate],1.05 ± 0.22,1.07 ± 0.071,0.727,0.953 ± 0.032
CC(C)(C)NCC(O)c1ccccc1Cl (stereo not given) [Tulobuterol],1.02 ± 0.37,0.9779 ± 0.007,0.917,1.01 ± 0.039
CC(CCc1ccccc1)NC(C)C(O)c1ccc(O)cc1 (stereo not given) [Nylidrin],0.871 ± 0.34,1.02 ± 0.035,0.917,1 ± 0.02
C[N+]1(C)CCCC(OC(=O)C(O)(c2ccccc2)c2ccccc2)C1 (stereo not given) [Mepenzolate bromide],1.4 ± 0.8,1.01 ± 0.011,0.727,1 ± 0.054
"CNCC(O)c1ccc(O)cc1 (racemic) [(+,-)-Synephrine]",1.01 ± 0.41,0.959 ± 0.015,0.833,1.017 ± 0.0012
O[C@@H]1CCCC[C@H]1N1CCC(c2ccccc2)CC1 [L(-)-vesamicol hydrochloride],1.01 ± 0.55,0.955 ± 0.032,0.917,1.01 ± 0.075
O=C(CCCN1CCC2(CC1)C(=O)NCN2c1ccccc1)c1ccc(F)cc1 [Spiperone],1.21 ± 0.45,0.978 ± 0.02,0.833,1.06 ± 0.078
C[C@]12CC[C@H](O)C[C@H]1CC[C@@H]1[C@@H]2CC[C@]2(C)[C@@H](C3=CC(=O)OC3)CC[C@]12O [Digitoxigenin],1.38 ± 0.71,1.0869 ± 0.00048,0.667,1.03 ± 0.066
